According to PubChem BioAssay AID1159580 (chemical genetic matrix, 2015):
Where “and” joins values, the source holds several entries; their conditions need not be identical. Equal values may be shown once. Out of some 5,500 compounds screened, about 2,000 (36%) were called active. Another 18% or so got no clear call; they are omitted. No stated cut-off is given here; in the data, active means normalized growth mostly below about 0.91 (no sharp cut-off); inconclusive means no clear call, values can overlap the other calls; inactive means mostly above about 0.92. The list shows a part of the results.

Test: chemical genetic growth profiling, strain panel (AID 1159580);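 further: tested at 20 µM; growth read once vehicle control cultures reached saturation at 30 °C; 1 = growth at the plate median or of vehicle wells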
Settings: S. cerevisiae deletion strains, growth OD

Measured: normalized growth

CN[C@@H]1[C@H](O)[C@H](NC)[C@H]2O[C@@]3(O)C(=O)C[C@@H](C)O[C@H]3O[C@@H]2[C@H]1O
inactive: locus YAL013W, strain DEP1, stronger effect = lower value 1.01 | locus YAL021C, strain ccr4, stronger effect = lower value 0.982 | locus YAL026C, strain drs2, stronger effect = lower value 1 | locus YAL030W, strain snc1, stronger effect = lower value 1 | locus YBL061C, strain skt5, stronger effect = lower value 1.01 | locus YBR009C, strain hhf1, stronger effect = lower value 0.976 | locus YBR021W, strain FUR4, stronger effect = lower value 0.997 | locus YBR023C, strain chs3, stronger effect = lower value 1 | locus YBR171W, strain sec66, stronger effect = lower value 1.01 | locus YBR229C, strain ROT2, stronger effect = lower value 1.01 | locus YBR231C, strain swc5, stronger effect = lower value 1.01 | locus YBR279W, strain paf1, stronger effect = lower value 0.988 | locus YCL011C, strain gbp2, stronger effect = lower value 0.991 | locus YCL016C, strain dcc1, stronger effect = lower value 0.984 | locus YCL029C, strain bik1, stronger effect = lower value 1.03 | locus YCL061C, strain MRC1, stronger effect = lower value 1.02 | locus YCL069W, strain vba3, stronger effect = lower value 1 | locus YCR088W, strain abp1, stronger effect = lower value 1 | locus YDL005C, strain med2, stronger effect = lower value 1 | locus YDL035C, strain GPR1, stronger effect = lower value 1.02 | locus YDL040C, strain nat1, stronger effect = lower value 1.01 | locus YDL074C, strain BRE1, stronger effect = lower value 1.02 | locus YDL101C, strain DUN1, stronger effect = lower value 1.02 | locus YDL134C, strain PPH21, stronger effect = lower value 1.01 | locus YDL185W, strain tfp1, stronger effect = lower value 1.02 | locus YDL192W, strain arf1, stronger effect = lower value 1.02 | locus YDR001C, strain nth1, stronger effect = lower value 0.997 | locus YDR069C, strain doa4, stronger effect = lower value 1.02 | locus YDR101C, strain arx1, stronger effect = lower value 1.02 | locus YDR137W, strain rgp1, stronger effect = lower value 0.989 | locus YDR150W, strain NUM1, stronger effect = lower value 1.01 | locus YDR159W, strain sac3, stronger effect = lower value 0.969 | locus YDR162C, strain NBP2, stronger effect = lower value 1.03 | locus YDR195W, strain ref2 0.99 | locus YDR297W, strain sur2, stronger effect = lower value 1 | locus YDR318W, strain mcm21, stronger effect = lower value 1.03 | locus YDR334W, strain swr1, stronger effect = lower value 1 | locus YDR335W, strain msn5, stronger effect = lower value 1 | locus YDR388W, stronger effect = lower value 1.02 | locus YDR392W, strain spt3, stronger effect = lower value 0.956 | locus YDR502C, strain sam2, stronger effect = lower value 1.02 | locus YEL003W, strain gim4, stronger effect = lower value 1 | locus YEL037C, strain rad23, stronger effect = lower value 0.998 | locus YEL061C, strain CIN8 (second series), stronger effect = lower value 0.991 | locus YEL061C, strain CIN8, stronger effect = lower value 1.01 | locus YER015W, strain faa2, stronger effect = lower value 1 | locus YER016W, strain bim1, stronger effect = lower value 0.974 | locus YER110C, stronger effect = lower value 1.03 | locus YER111C, strain swi4, stronger effect = lower value 1.01 | locus YER155C, strain BEM2 (second series), stronger effect = lower value 1.04 | locus YER155C, strain BEM2, stronger effect = lower value 1.01 | locus YER167W, strain BCK2, stronger effect = lower value 1.02 | locus YFR010W, strain ubp6, stronger effect = lower value 1.02 | locus YGL078C, strain dbp3, stronger effect = lower value 1.02 | locus YGL086W, strain mad1, stronger effect = lower value 1.02 | locus YGL167C, strain pmr1, stronger effect = lower value 1.02 | locus YGL173C, strain kem1, stronger effect = lower value 1.03 | locus YGL227W, strain vid30, stronger effect = lower value 1.01 | locus YGL240W, strain doc1, stronger effect = lower value 1.03 | locus YGL248W, strain PDE1, stronger effect = lower value 1.02 | locus YGL253W, strain hxk2, stronger effect = lower value 0.973 | locus YGR078C, strain PAC10, stronger effect = lower value 1.02 | locus YGR135W, strain pre9, stronger effect = lower value 1.02 | locus YGR229C, strain SMI1, stronger effect = lower value 1.02 | locus YGR252W, strain gcn5, stronger effect = lower value 1.01 | locus YHR013C, strain ard1, stronger effect = lower value 0.993 | locus YHR027C, strain rpn1, stronger effect = lower value 0.993 | locus YHR030C, strain SLT2, stronger effect = lower value 1.02 and 0.968 | locus YHR079C, strain IRE1 (second series), stronger effect = lower value 1.03 | locus YHR079C, strain IRE1, stronger effect = lower value 0.953 | locus YHR094C, strain hxt1, stronger effect = lower value 1.02 | locus YHR129C, strain ARP1, stronger effect = lower value 1.01 | locus YHR142W, strain chs7, stronger effect = lower value 0.995 | locus YHR200W, strain rpn10, stronger effect = lower value 1 | locus YIL066C, strain RNR3, stronger effect = lower value 1.01 | locus YIL073C, strain SPO22, stronger effect = lower value 1.04 | locus YIL125W, strain kgd1, stronger effect = lower value 1.01 | locus YIR030C, strain dcg1, stronger effect = lower value 1.02 | locus YJL092W, strain hpr5, stronger effect = lower value 1.01 | locus YJL095W, strain BCK1 (second series), stronger effect = lower value 1.01 | locus YJL095W, strain BCK1, stronger effect = lower value 1.02 and 0.984 | locus YJL115W, strain asf1, stronger effect = lower value 0.998 | locus YJL129C, strain trk1, stronger effect = lower value 1.01 | locus YJL134W, strain LCB3, stronger effect = lower value 1.01 | locus YJL154C, strain vps35, stronger effect = lower value 0.991 | locus YJL164C, strain tpk1, stronger effect = lower value 0.987 | locus YJL166W, strain qcr8, stronger effect = lower value 1.02 | locus YJL168C, strain set2, stronger effect = lower value 1.02 | locus YJL187C, strain SWE1 (second series), stronger effect = lower value 1.02 | locus YJR043C, strain POL32, stronger effect = lower value 1.01 | locus YJR066W, strain TOR1, stronger effect = lower value 0.977
